ELG1 DNA repair: qHTS screen for small molecules that inhibit ELG1-dependent DNA repair in human embryonic kidney (HEK293T) cells expressing luciferase-tagged ELG1 | 2.3% of 330,000 active | AID 504467, 2011 | HEK293T ELG1-luciferase reporter, luminescence, 16 h; DNA damage induced by 5-fluorouridine | Potency, µM (titrated, usually from 46.1 µM), for inactives: top-dose activity change, negative = inhibition, usual class: inhibitors; also: potency is read from the fitted curve at half-maximal effect; nearly all actives have a fitted effect of over 55% in size
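Cells (2,000 per well) received 5-fluorouridine plus test compound or DMSO and were incubated 16 hr at 37 °C, 5% CO2. Luciferase activity was read by luminescence 30 min after ONE-Glo addition; signal suppression marked inhibition of damage-induced ELG1 function.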
VP16 counter: VP16 counterscreen qHTS for inhibitors of ROR gamma transcriptional activity | 3.5% of 310,000 active | AID 2546, 2010 | Drosophila S2 Gal4-VP16 UAS-luciferase, luminescence, 20 h | Potency, µM (series often up to 53.6 µM), inactives show at the highest dose activity, negative = inhibition, actives largely listed as inhibitors;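 also: Gal4-VP16 expression switched on by copper sulfate through the metallothionein promoter; potency is read from the fitted curve at half-maximal effect; nearly all actives have a fitted effect of over 50% in size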
IL1B secr inh: qHTS for Inhibitors of Inflammasome Signaling: IL-1-beta AlphaLISA Primary Screen. THP-1 LPS/ATP IL-1B secretion, AlphaLISA, 16 h; hits give low values. activity change, % at 57.5 µM. 4.7% of 360,000 active; in the data active = activity change below about -50%; inconclusive = mostly about -30% to -49%
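THP-1 cells pretreated 1 hr with compounds (up to 57.5 uM final), then stimulated with LPS (250 ng/mL final) plus ATP (1.25 mM final); secreted IL-1B measured by AlphaLISA after 16 hr, decreased signal indicating inhibition.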
TDP1 cell CPT: qHTS for Inhibitors of human tyrosyl-DNA phosphodiesterase 1 (TDP1): qHTS in cells in presence of CPT. 12% of 420,000 active. Potency, µM (top dose mostly 46.2 µM), for the others: at the highest dose activity change, negative = growth inhibition, actives largely listed as inhibitors. chicken DT40 Tdp1-/-;hTDP1 cells + 20 nM CPT, ATP luminescence, 48 h; also: potency is read from the fitted curve at half-maximal effect; nearly all actives have a fitted effect of over 55% in size
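Cell growth measured by CellTiter-Glo luminescence after a minimum 48 h, 37 C compound exposure with 20 nM CPT in Tdp1-knockout DT40 cells stably expressing hTDP1, seeded 400/well; qHTS titration format.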
RORgamma inh: qHTS for inhibitors of ROR gamma transcriptional activity; Nuclear receptor ROR-gamma (Mus musculus), P51450; Drosophila S2 Gal4-RORgamma UAS-luciferase reporter, 20 h; Potency, µM (titrated, usually from 53.6 µM), without a hit: at the highest dose activity change, negative = inhibition, most hits filed as inhibitors; 5.4% of 310,000 active; AID 2551, 2010; also: potency is read from the fitted curve at half-maximal effect; nearly all actives have a fitted effect of over 60% in size
Target sequence (P51450 whole entry, looked up, the tested form may be a part): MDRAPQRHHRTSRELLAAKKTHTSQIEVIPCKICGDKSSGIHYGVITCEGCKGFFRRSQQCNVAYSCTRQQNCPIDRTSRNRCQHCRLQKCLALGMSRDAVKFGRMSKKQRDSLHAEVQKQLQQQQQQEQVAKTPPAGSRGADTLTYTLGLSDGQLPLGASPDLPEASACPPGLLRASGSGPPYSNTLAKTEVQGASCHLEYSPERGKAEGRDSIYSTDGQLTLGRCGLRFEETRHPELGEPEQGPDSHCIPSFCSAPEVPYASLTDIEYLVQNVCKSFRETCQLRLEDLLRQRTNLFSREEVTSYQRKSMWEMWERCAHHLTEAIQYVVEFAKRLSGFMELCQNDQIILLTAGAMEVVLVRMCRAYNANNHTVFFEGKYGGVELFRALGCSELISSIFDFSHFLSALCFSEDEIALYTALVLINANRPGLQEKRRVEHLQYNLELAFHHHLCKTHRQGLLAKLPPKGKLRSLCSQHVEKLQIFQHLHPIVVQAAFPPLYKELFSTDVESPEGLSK
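In this cell-based reporter format, copper sulfate (700 uM final) drives Gal4–ROR gamma fusion expression from a metallothionein promoter in Drosophila Schneider cells; compounds preincubated 1 hr, reporter read after 20 hr at ambient temperature.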
DT40 TDP1 no CPT: qHTS for Inhibitors of human tyrosyl-DNA phosphodiesterase 1 (TDP1): qHTS in cells in absence of CPT. DT40 Tdp1-/- hTDP1 cells, no CPT, ATP luminescence, 48 h. Potency, µM (series often up to 46.2 µM), for the others: at the top dose activity change, negative = growth inhibition, most hits filed as inhibitors. 15% of 420,000 active; also: potency is read from the fitted curve at half-maximal effect; nearly all actives have a fitted effect of over 55% in size
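Luminescent ATP content (CellTiter-Glo) served as the growth readout. Knockout chicken DT40 cells expressing human TDP1 were exposed to compounds without camptothecin for a minimum 48 hr at 37 °C.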
Active calls of the source: *; ? = inconclusive; nt = not tested or not shown; ! = not confirmed by another sample; [ ] = another dose, or the depositor's remark. A selection: hits, their analogues and other compounds. The true share with any hit is near 21%. Unless noted, calls follow the shape of the dose curve; as a rule, active = well fitted curve in the direction sought with a large enough effect; inconclusive = small, poorly fitted or top-dose-only effect, or another doubt; inactive = no such curve, though single readings can be large; an effect the other way counts as inactive or inconclusive. % is scaled to controls: 0 for no effect and ±100 for the full control effect.

SMILES	ELG1 DNA repair	VP16 counter	IL1B secr inh	TDP1 cell CPT	RORgamma inh	DT40 TDP1 no CPT
COc1ccc(C2CC(=O)c3cnn(-c4nc(C)cc(C)n4)c3C2)cc1 (stereo not drawn)	?	-2%[10 µM]	10	21µM*	?	16µM*
Cc1ccc(C)c(NC(=O)CSc2ncc3c(n2)-c2ccc(Cl)cc2N(C)S3(=O)=O)c1	nt	nt	nt	?	nt	18µM*
Cc1cccc(NS(=O)(=O)c2ccc(C)c(C(=O)NCCCN3CCOCC3)c2)c1	1%	nt	0	-10%	nt	-7%
C=CCSCC=C	nt	7%	nt	9%	10%	-12%
C/C(=N\Nc1cccc([N+](=O)[O-])c1)c1ccccc1O	?	19%	-22	?	14%	?
COc1cc2nc(SCC(=O)Nc3cccc(C)c3)n3nc(CCn4c(C)nc5ccccc54)nc3c2cc1OC	nt	nt	nt	2.6µM*	nt	2.6µM*
Cc1ccc(-n2c(SCC(=O)Nc3ccc4c(c3)OCO4)nc3c([nH]c4ccccc43)c2=O)cc1	nt	nt	nt	-1%	nt	?
CN1c2ccccc2-c2nc(SCC(=O)Nc3ccccc3)ncc2S1(=O)=O	nt	nt	nt	?	nt	18µM*
CC(=O)N1CCC2(CC1)C/C(=N\NC(=S)Nc1ccc(C)cc1)c1cc(O)ccc1O2	-8%	?	-29	15µM*	10µM*	?
CC(C)CN(C(=O)COC(=O)c1ccc(Br)cc1)c1c(N)n(Cc2ccccc2)c(=O)[nH]c1=O	-13%	nt	?	?	nt	?
Cc1occc1-c1nnc(SCC(N)=O)n1Cc1ccccc1	-2%	1%	-19	1%	-28%	2%
O=c1c2cc(F)ccc2[nH]c(=S)n1CCCN1CCOCC1	8%	?	-9	-5%	11µM*	17%
CCCN(C(=O)CSCc1c(C)noc1C)c1c(N)n(Cc2ccccc2)c(=O)[nH]c1=O	30%	nt	3	6%	nt	-1%
Cc1cccc(COc2ncnc3nc[nH]c23)c1	?	2%	12	?	?	13µM*
C(=N\Nc1nc2ccccc2[nH]1)/c1ccc2ncccc2c1	?	-28%	0	?	-44%	0.82µM*
Cc1ccc(/C=N/n2c(C3CCCCC3)n[nH]c2=S)o1	7%	?	-6	-11%	11µM*	?
CCNc1oc(COc2cccc(C)c2)nc1C#N	?	11%	-6	?	26%[10 µM]	-28%
O=C1CN(C(=O)c2ccccc2)C(c2ccccc2)c2cc(Cl)ccc2N1 (stereo not drawn)	3%	-21%	5	5%	4%	?
Cc1cccc2cc(C(c3nnnn3Cc3ccccc3)N3CCCc4ccccc43)c(=O)[nH]c12 (stereo not drawn)	7%	-17%	46	13µM*	-5%	16µM*
O=S(=O)(Nc1cc(Sc2cccc3cccnc23)c(O)c2ccccc12)c1ccc(F)cc1	9.2µM*	2.5µM*	-98*	0.58µM*	1.3µM*	0.92µM*
Cc1ccc(/C=c2\s/c(=C(/C#N)C(=O)N3CCCC3)n(Cc3ccco3)c2=O)s1	13µM*	-15%	10	?	?	?
C=Cc1ccc(CC2(C)C(=O)Nc3c(Cl)cccc32)cc1 (stereo not drawn)	nt	nt	23	0%	nt	?
O=C(NC(=S)NCc1ccc2c(c1)OCO2)c1ccccc1	8%	18µM*	-4	15%	20µM*	1%
CCOC(Cn1c(SCC(=O)Nc2cc(C)on2)nc2ccccc2c1=O)OCC	0%	7%	-7	-8%	-9%	-7%
CN(C)CCCn1c(=S)[nH]c2sc3c(c2c1=O)CCCC3	10%	?	?	-15%	14µM*	-19%
SMILES	ELG1 DNA repair	VP16 counter	IL1B secr inh	TDP1 cell CPT	RORgamma inh	DT40 TDP1 no CPT
C=C1[C@H](C)CN[C@H]1CCO	nt	nt	23	2%	nt	6%
CC(C)C[C@H]1CN([C@@H](Cc2ccccc2)CN2CCC[C@@H]2CN2C(=O)C(=O)NC[C@@H]2Cc2ccccc2)C(=O)C(=O)N1CC1CCCCC1	nt	nt	-59*	21µM*	nt	16µM*
CC(=O)NCCNc1cc(-c2ccccc2C)ncn1	nt	-3%	nt	13%	0%	16%
CCN1CCN(C(=O)c2cnn(-c3cccc(Cl)c3)c2C2CCN(C(=O)OC(C)(C)C)CC2)CC1	nt	nt	nt	-23%	nt	?
CCOc1ccccc1Oc1cn[nH]c1-c1ccc(OCC(=O)NN)cc1O	?	-3%	-9	0%	0%	-21%
O=C(O)CSc1nc2sc3c(c2c(=O)n1-c1ccccc1)CCC3	1%	-2%	41	2%	-11%	-28%
Nc1nn(-c2ccccc2)c(N)c1N=Nc1ccccc1	?	0%	15	4.1µM*	-12%	4.6µM*
Cc1cccc(C)c1NC(=S)NCCSc1ccc(Cl)cc1	?	?	-72*	?	2.5µM*	?
CC1(C)Cc2c(cnn2-c2ccc(F)cc2)C(NC(=O)C2=NNC(=O)CC2)C1 (stereo not drawn)	?	-3%	29	15µM*	19%	?
CCC(C)Sc1cccc(-c2nc3ccc(C)cn3c2NCc2ccccc2)c1 (stereo not drawn)	?	nt	-104*!	16µM*	nt	21µM*
Cc1cc(NC(=O)COc2ccccc2C)ccc1NC(=O)c1ccco1	-1%	1%	-27	23µM*	17%	16µM*
Cc1ccc(NC(=O)CSc2nc(=O)n(Cc3ccccn3)c3c2CCC3)cc1F	nt	nt	nt	?	nt	16µM*
COC(=O)C1=C(CSc2nncn2C)NC(=O)NC1c1ccc(F)cc1 (stereo not drawn)	10%	-2%	-8	6%	5%	0%
Cc1ccc(C(=O)NCc2ccc3c(c2)CCN3C(=O)c2ccc(C)cc2)cc1	nt	nt	nt	21µM*	nt	18µM*
